Publication PMC4336329 (PLoS ONE, 2015)
In all, about 310,000 compounds went through this assay and about 14,000 (4.5%) showed an effect of 50% or more. Effects have a minus sign here. What follows is part of a selection rich in strong results, with near analogues and random picks from the rest.

Molecular target: human ether-à-go-go-related gene (hERG) potassium channel (human, UniProt Q12809)
Assay: primary screen, population patch clamp on CHO cells stably expressing hERG; higher = less effect of the substance
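Also: peak tail current of the secondary pulse compared with the same well before compound.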

human ether-à-go-go-related gene (hERG) potassium channel, sequence (Q12809 whole entry, looked up): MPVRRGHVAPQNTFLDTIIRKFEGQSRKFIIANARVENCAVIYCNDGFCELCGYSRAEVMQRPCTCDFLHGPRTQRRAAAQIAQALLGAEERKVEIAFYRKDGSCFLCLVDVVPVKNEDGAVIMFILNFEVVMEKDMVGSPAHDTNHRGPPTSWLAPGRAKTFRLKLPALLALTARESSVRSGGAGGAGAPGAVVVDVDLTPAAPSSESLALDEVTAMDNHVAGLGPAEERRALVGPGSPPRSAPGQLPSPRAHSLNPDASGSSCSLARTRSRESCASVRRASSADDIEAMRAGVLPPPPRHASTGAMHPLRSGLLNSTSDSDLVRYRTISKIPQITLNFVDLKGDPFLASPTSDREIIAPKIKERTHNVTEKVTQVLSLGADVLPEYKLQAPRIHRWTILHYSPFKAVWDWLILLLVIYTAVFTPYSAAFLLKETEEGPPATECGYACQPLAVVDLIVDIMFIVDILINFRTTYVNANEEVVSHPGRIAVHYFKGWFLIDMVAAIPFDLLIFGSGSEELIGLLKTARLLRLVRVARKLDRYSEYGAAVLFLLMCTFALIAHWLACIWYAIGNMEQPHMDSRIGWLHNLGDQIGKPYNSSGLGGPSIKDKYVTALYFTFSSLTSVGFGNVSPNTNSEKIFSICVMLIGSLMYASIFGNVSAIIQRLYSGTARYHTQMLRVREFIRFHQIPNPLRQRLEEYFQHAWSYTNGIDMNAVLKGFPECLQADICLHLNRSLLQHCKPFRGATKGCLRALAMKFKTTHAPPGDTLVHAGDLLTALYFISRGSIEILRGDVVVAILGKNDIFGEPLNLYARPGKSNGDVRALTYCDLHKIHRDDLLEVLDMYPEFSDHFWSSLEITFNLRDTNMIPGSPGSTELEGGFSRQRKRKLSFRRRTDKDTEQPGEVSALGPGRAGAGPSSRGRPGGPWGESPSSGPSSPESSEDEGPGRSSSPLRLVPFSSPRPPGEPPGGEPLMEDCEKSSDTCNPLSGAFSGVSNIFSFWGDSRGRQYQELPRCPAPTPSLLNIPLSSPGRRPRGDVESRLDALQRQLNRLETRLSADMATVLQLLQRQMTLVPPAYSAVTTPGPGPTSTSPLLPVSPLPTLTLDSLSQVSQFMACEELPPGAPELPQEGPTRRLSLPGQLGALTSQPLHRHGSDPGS

Row | SMILES | hERG current change (%, negative = inhibition) at 10uM
1 | Cc1cccc(NC(=O)c2ccc([N+](=O)[O-])cc2Cl)n1 | -22.8%
2 | C/C=C/Cn1c(N2CCCCCC2)nc2c1c(=O)[nH]c(=O)n2C | -5.14%
3 | Cc1[nH]n(-c2ccccc2)c(=O)c1C=NCc1ccco1 | -10.7%
4 | O=C(COC(=O)c1ccccc1)Nc1cc(S(=O)(=O)N2CCCCCC2)ccc1Cl | 7.5%
5 | COCCCNCCCCOc1ccc(Br)cc1C.O=C(O)C(=O)O | -64.6%
6 | N#Cc1nc(-c2ccc(F)cc2)oc1NCCN1CCOCC1 | -0.823%
7 | Cc1ccc(C(=O)Nc2ccc3c(c2)nc(CCNC(=O)c2ccco2)n3C)cc1 | 8.06%
8 | CC(C)(O)C#Cc1ccc(CN2CCN(Cc3ccccc3)C(CCO)C2)cc1 (stereo not drawn) | 12%
9 | COc1cccc(CNCCNC(=O)c2nonc2N)c1.Cl | 9.27%
10 | C=CCc1ccc(OCCOCCOc2cccc3cccnc23)c(OC)c1 | -29.3%
11 | C=CCc1cccc(/C=N/NC(=O)c2ccccc2Br)c1O | -50.2%
12 | CN1CCN(c2nc(-c3ccc(Cl)cc3Cl)nc3ccccc23)CC1 | -73.9%
13 | COc1ccc2cc(-c3[nH]ncc3CN3CCCC3c3nonc3C)ccc2c1 (stereo not drawn) | 0.998%
14 | CCc1cc2cc(C)cc(C)c2nc1SCC(=O)N1CCN(C(=O)c2ccco2)CC1 | -16.2%
15 | O=C(NCCN1C(=O)S/C(=C\c2cccnc2)C1=O)c1cccc(OC(F)F)c1 | -48.7%
16 | COc1ccc(NC(=O)COC(=O)C2CC(=O)N(Cc3ccc(C)cc3)C2)cc1 (stereo not drawn) | -12.7%
17 | COc1ccc(Cn2c(C)nc([N+](=O)[O-])c2SCC(=O)O)cc1[N+](=O)[O-] | 16.5%
18 | Cc1ccc(CN2CCN(C(=O)CCc3ccccc3)CC2)cc1 | -19.1%
19 | Cc1ccc(C)c(N2CCN(C(=O)CCS(=O)(=O)c3ccc4c(c3)oc(=O)n4C)CC2)c1 | -48.6%

Row | SMILES | hERG current change (%, negative = inhibition) at 10uM
20 | O=C(Nc1cccnc1)c1c(O)c2c(n(Cc3ccccc3)c1=O)CCCC2 | 2.61%
21 | CC(C)(C)c1csc(NC(=O)c2cccnc2)n1 | 13.6%
22 | C=CCn1c(=N)c(C(=O)OCC)cc2c(=O)n3cccc(C)c3nc21 | -72.9%
23 | COc1cc(/C=C2/C(=O)N(c3ccc([N+](=O)[O-])cc3)N=C2N2CCOCC2)ccc1O | -42.2%
24 | CCC(C)NC(=O)CCc1nnc2ccc(N3CCC(C)CC3)nn12 (stereo not drawn) | 3.66%
25 | CCc1cccc(NC(=O)C2CCCN2S(=O)(=O)c2ccc3c(c2)n(C)c(=O)c(=O)n3C)c1 (stereo not drawn) | -9.62%
26 | COCCCC1CCN(Cc2nc(Cc3ccccc3Cl)no2)CC1 | 5.07%
27 | CN1CCN(c2ccc(Cl)cc2NC(=O)CC2OC(=O)c3ccccc32)CC1 (stereo not drawn) | -74.5%
28 | COc1ccc(CCN(C)C(=O)CCCN2C(=O)c3cccc4cccc(c34)C2=O)cc1OC | -35.5%
29 | CC(C)C(c1nnnn1Cc1ccc(F)cc1)N1CCSCC1 (stereo not drawn) | -20.7%
30 | CC(C)CCNC(=O)c1cc(-c2cccs2)nc2ccccc12 | 5.1%
31 | CN1C2CCC1CC(NC(=O)c1ccc([N+](=O)[O-])cc1)C2 (stereo not drawn) | 3.81%
32 | COC(=O)c1ccc2c(c1)S(=O)(=O)NC(=NCc1ccco1)S2 | -23.8%
33 | Cc1ccc(CSCC(=O)Nc2ccc3c(c2)OCO3)cc1 | -14.5%
34 | Cc1ccc(C(=O)NNC(=O)CCN2C(=O)C3CCCCC3C2=O)cc1 (stereo not drawn) | -5.88%
35 | Cc1ccc(NC(=O)CN2CCN(c3ccccn3)CC2)c(Cl)c1 | -1.57%
36 | CCOCCCN(C)C1CCN(C(=O)c2oc3ccccc3c2NC(=O)c2ccc(F)cc2)CC1 | -77.5%
37 | O=C(C[n+]1ccc(C(=O)NCc2ccccc2)cc1)c1ccc(OC(F)F)cc1.[Br-] | -92.8%
38 | COc1ccccc1C(=O)Nc1c2c(nn1-c1ccc([N+](=O)[O-])cc1)CS(=O)(=O)C2 | 11.7%

Row | SMILES | hERG current change (%, negative = inhibition) at 10uM
39 | O=C(Nc1nc2n(n1)C(c1ccc(F)cc1)CC(c1ccccc1)N2)c1ccco1 (stereo not drawn) | -57.4%
40 | COc1ccc(CN2CCCC(N3CCc4ccccc4C3)C2)c(O)c1 (stereo not drawn) | -60.1%
41 | Cc1ccc2c(c1)C(c1ccccc1)N(C(=O)c1cc3ccccc3oc1=O)CC(=O)N2 (stereo not drawn) | -65.1%
42 | CC(C)(C)c1ccc(C(=O)N2CCC(C(=O)NC3CC3)CC2)cc1 | -2.74%
43 | S=C(NCc1ccco1)N1CCN(C/C=C/c2ccccc2)CC1 | -56.2%
44 | CN=c1sc2ccccc2n1CC(O)COCc1ccco1 (stereo not drawn) | -65.4%
45 | C(#CCN1CCOCC1)COCc1ccccc1.Cl | 11.1%
46 | COc1ccc(OC)c(N(CC(=O)NCC2CCCO2)S(=O)(=O)c2ccccc2)c1 (stereo not drawn) | 8.03%
47 | O=C(NC1CC1)c1cc2c(s1)-c1ccccc1OC2 | 12.6%
48 | Cc1ccc(-n2c(SCC(=O)N(C)C3CCS(=O)(=O)C3)nc3ccccc3c2=O)cc1 (stereo not drawn) | 11%
49 | C/C(CC(=O)Nc1ccc2c(c1)OCO2)=N\NC(=O)OC(C)(C)C | -5.1%
50 | CCOc1ccc(CCNC(=O)CN(C)S(=O)(=O)c2cccc3nsnc23)cc1OCC | -9.79%
51 | COc1ccc(CCC(C)NCc2ccc(F)cc2)cc1 (stereo not drawn) | -44.8%
52 | CSc1ncccc1C(=O)Nc1ccc(C)cn1 | 0.536%
53 | CCN(CC)S(=O)(=O)c1cccc(C(=O)Nc2nc3cc4c(cc3s2)OCCO4)c1 | 0.652%
54 | Cc1ccc(NC(=S)N(C)N)cc1Cl | 16.8%
55 | O=[N+]([O-])c1ccc(C(=S)N2CCC(Cc3ccccc3)CC2)cc1 | -32.4%
56 | Cc1ccc(OCCOCCN2CCCC2)c(Br)c1.O=C(O)C(=O)O | -24.7%
57 | CCN(CC(=O)NCc1ccc(Cl)cc1)C(=O)CCOc1ccccc1C | -71%
